ELG1 DNA repair – blocks ELG1-dependent DNA repair in HEK293T cells. HEK293T ELG1-luciferase reporter, luminescence, 16 h; DNA damage induced by 5-fluorouridine. Potency, µM (highest dose often 46.1 µM), for the others: at the top dose activity change, negative = inhibition, actives largely listed as inhibitors. 2.3% of 330,000 active; also: % is scaled to controls: 0 for no effect and ±100 for the full control effect; nearly all actives have a fitted effect of over 55% in size
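Luminescence from the luciferase reporter, measured 30 min after ONE-Glo reagent at room temperature, was the read-out. Beforehand, 2,000 cells per well were exposed for 16 hr at 37 °C to 5-fluorouridine together with compound or vehicle.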
RORgamma inh – inhibitors of mouse ROR gamma transcriptional activity | Drosophila S2 Gal4-RORgamma UAS-luciferase reporter, 20 h | Potency, µM (doses to about 53.6 µM), for the others: at the highest dose activity change, negative = inhibition, most hits filed as inhibitors | AID 2551 | 5.4% of 310,000 active; also: % is scaled to controls: 0 for no effect and ±100 for the full control effect; nearly all actives have a fitted effect of over 60% in size
Target sequence (P51450 whole entry, looked up, the tested form may be a part): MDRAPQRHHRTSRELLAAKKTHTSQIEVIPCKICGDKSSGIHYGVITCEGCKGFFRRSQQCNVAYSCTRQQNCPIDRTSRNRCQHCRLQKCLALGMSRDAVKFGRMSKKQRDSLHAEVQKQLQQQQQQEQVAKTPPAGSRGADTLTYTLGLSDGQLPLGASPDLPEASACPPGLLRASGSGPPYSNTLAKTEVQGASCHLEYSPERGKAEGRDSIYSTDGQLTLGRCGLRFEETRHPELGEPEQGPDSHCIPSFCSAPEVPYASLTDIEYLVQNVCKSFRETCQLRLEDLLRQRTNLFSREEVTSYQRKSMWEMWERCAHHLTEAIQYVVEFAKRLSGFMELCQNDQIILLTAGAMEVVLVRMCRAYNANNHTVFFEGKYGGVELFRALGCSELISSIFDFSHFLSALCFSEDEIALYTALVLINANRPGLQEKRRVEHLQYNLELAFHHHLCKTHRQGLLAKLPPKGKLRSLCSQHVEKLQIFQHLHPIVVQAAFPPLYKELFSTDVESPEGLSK
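Schneider cells (Drosophila), stable Gal4 DBD–ROR gamma + UAS-luc; 1 hr cmpd preincubation; Cu2+ induction 700 uM final; 20 hr ambient; luminescence.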
SW480 rereplic – induces DNA re-replication in SW480 colon adenocarcinoma cells | 1.8% of 340,000 active | SW480 DNA re-replication, Hoechst DNA content imaging, 48 h | Potency, µM (doses to about 46.1 µM), for inactives: at the top dose re-replication activation, usual class: activators; also: % of control where 0% means no effect; nearly all actives have a fitted effect of over 55% in size
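Hoechst fluorescence of nuclei (405 nm excitation, 500-530 nm emission) measured by plate-scanning imager after 48 hr compound exposure at 37 C; re-replication scored as increased number of nuclei with elevated intensity.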
Gal4-VP16 FLuc – inhibits Gal4-VP16 luciferase reporter, ROR gamma counter-screen; Drosophila S2 Gal4-VP16 UAS-luciferase, luminescence, 20 h; Potency, µM (top dose mostly 53.6 µM), for inactives: top-dose activity, negative = inhibition, usual class: inhibitors; 3.5% of 310,000 active; AID 2546;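 also: Gal4-VP16 expression switched on by copper sulfate through the metallothionein promoter; % is scaled to controls: 0 for no effect and ±100 for the full control effect; nearly all actives have a fitted effect of over 50% in size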
MCF10A rereplic – induces DNA re-replication in MCF 10a normal breast cells; Potency, µM (top dose mostly 46.1 µM), for inactives: at the top dose activity, positive = re-replication, most hits filed as activators; 2.9% of 350,000 active; MCF 10A DNA re-replication, Hoechst nuclear intensity, 48 h; also: % of control where 0% means no effect; nearly all actives have a fitted effect of over 50% in size
Starred values were filed as active, the others as inactive; ? = inconclusive; / = no result shown; [ ] = dose if it differs, or a comment. This is a sample that favours compounds with a hit; in the whole collection about 10% have one here. Calls follow the shape of the dose curve; as a rule, active = well fitted curve in the direction sought with a large enough effect; inconclusive = small, poorly fitted or top-dose-only effect, or another doubt; inactive = no such curve, though single readings can be large; an effect the other way counts as inactive or inconclusive. Potency is read from the fitted curve at half-maximal effect.

SMILES | ELG1 DNA repair | RORgamma inh | SW480 rereplic | Gal4-VP16 FLuc | MCF10A rereplic
O=C(Nc1nc2ccc(Cl)cc2s1)c1ccc(Br)o1 | ? | 11%[0.365 µM] | 0% | / | -3%
Cc1cc(Cl)c2ccccc2n1 | 8% | -20% | -3% | 3% | 9%
COc1ccc(-n2c(C)cc(C(=O)COc3ccc(C)nc3[N+](=O)[O-])c2C)cc1 | 18% | ? | ? | ? | 21µM*
CCN1C(=O)/C(=C\N(C(C)=O)c2ccccc2)OC1=S | ? | 7.9µM* | -5% | 10µM* | 4%
Cc1ccc(/C=N/Nc2cccc3cccnc23)c(O)c1 | ? | 10µM* | ? | ? | ?
Nc1c2c(nn1-c1ccc(F)cc1)CSC2 | 28% | 1% | -3% | -3% | 24%
COc1ccc(C(=O)N/C(=C\c2ccco2)C(=O)OCc2ccco2)cc1 | 0% | 44% | 1% | 24% | 1%
COc1cc(/C=C/c2ccc3cccc(OC)c3n2)c(OC(C)=O)c([N+](=O)[O-])c1 | ? | ? | ? | ? | 6.5µM*
Cc1cc(C(=O)CN2C(=O)c3cccc(N)c3C2=O)c(C)n1Cc1cccs1 | ? | ? | ? | ? | 2.6µM*
Nc1nc(NCc2ccccc2)nc(NCc2ccccc2)c1[N+](=O)[O-] | 8% | -11% | 0% | -3% | 8%
COc1ccc(-c2nc(CS(=O)(=O)CC(=O)NCCc3cc(OC)ccc3OC)c(C)o2)cc1 | ? | 3% | 2% | -6% | 8%
Cc1cc2oc(=O)c(CC(=O)NCCCN(C)C)c(C)c2c2occ(C(C)(C)C)c12 | ? | 0% | 9.2µM* | ? | ?
COCCNC(=S)NC(=O)c1ccc(C(C)(C)C)cc1 | ? | 2µM* | -13% | 11µM* | ?
S=C(N/N=C1\C2CN3CCN(C2)CC1(c1ccccc1)C3)Nc1ccccc1 | 3% | 5µM* | / | 2.8µM* | -2%
CCC(=O)Nc1ccc(NC(=O)CSc2nnnn2-c2ccc3c(c2)OCCO3)cc1 | ? | -4% | ? | 2% | -10%
Cc1cc2ccccn2c1C(=O)c1ccc(S(=O)(=O)N(C)C)cc1 | 16µM* | ? | ? | -23% | -2%
COc1ccc(C(=O)Nc2ccc(NC(=O)c3cc(OC)c(OC)c(OC)c3)cn2)cc1 | 4% | -12% | 3% | 0% | 29%
CCCCn1c(=O)[nH]c(=O)c2c1nc(-c1ccc([N+](=O)[O-])cc1)n2CC | 7% | 11% | -3% | 0% | 15%
COc1ccc(OC)c(C2C(C(N)=O)=C(C)Nc3nc(-c4cccc(Cl)c4)nn32)c1 (stereo unspecified) | ? | ? | 8% | 18µM* | ?
Cc1noc(C)c1S(=O)(=O)N1CCCC1C(=O)O (stereo unspecified) | 6% | -4% | -1% | 8% | -12%
CN(C)c1nc(OCCNC(=O)COc2ccc(Cl)cc2Cl)nc(N(C)C)n1 | 21µM* | ? | -1% | -2% | 5%
O=[N+]([O-])c1cc(S(=O)(=O)C(F)(F)F)ccc1Sc1nc2ccccc2s1 | 19% | 7.9µM* | 13µM* | 6.3µM* | ?
Cc1c(Cl)cccc1NC(=O)C1=COCCO1 | ? | / | -15% | / | -2%
COC(=O)[C@@]12CCCCN1[C@H](c1ccc(-c3cccc(Cl)c3)c(OC)c1)[C@H]1C(=O)N(C)C(=O)[C@H]12 | ? | / | 4% | / | ?
CCOc1ccc(-c2c[n+]3c(n2-c2ccccc2)CCCCC3)cc1 | ? | ? | -8% | 3.5µM* | 19%
SMILES | ELG1 DNA repair | RORgamma inh | SW480 rereplic | Gal4-VP16 FLuc | MCF10A rereplic
O=C(C1CCCN(c2ncnc3c2nc2n3CCCCC2)C1)N1CCN(c2cccc(Cl)c2)CC1 (stereo unspecified) | 8.2µM* | ? | -33% | -15% | ?
Cc1ccc(-c2cc(C(=O)N3CCc4ccccc4C3)[nH]n2)cc1C | ? | 1µM* | -4% | -4% | 8%
O=C(c1cc(-c2ccc(Cl)cc2)n(-c2ccc(Cl)cc2)n1)N1CCOCC1 | ? | ? | -7% | ? | 2%
Cc1noc(NS(=O)(=O)c2ccc(NC(=O)CSc3nc4c(cc3C#N)CCCCC4)cc2)c1C | 26% | 38% | 18% | 6% | 21µM*
Cc1cc(SCC(=O)c2cccc([N+](=O)[O-])c2)nc(=O)[nH]1 | ? | ? | 0% | 18% | ?
Cc1ccc(C)c(-c2nnc(NC(=O)c3ccco3)o2)c1 | 0% | / | ? | / | 7%

Screening results as filed in PubChem.
